Results: PubChem BioAssay (NCI)
This is part of a sample that, as a whole, favours compounds with a hit. Of some 79,000 tested, about 15% had one in any assay. Rule as the data show it: active = growth inhibition above about 70%; inactive = the rest.

Experiments:
[1] = NCI Yeast Anticancer Drug Screen. Data for the rad50 strain (AID 155);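 also: 0% = growth of vehicle-only cultures of the same strain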; conditions: S. cerevisiae rad50 strain growth inhibition; at 50.0 µM; hits give high values
Summary of the method: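 Yeast carrying a defined DNA repair defect were exposed to test compounds, and growth was compared with vehicle-treated controls to give percent inhibition.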

[2] = NCI Yeast Anticancer Drug Screen. Data for the mec2-1 strain (AID 157); conditions: S. cerevisiae mec2-1 strain, at 50.0 µM, hits give high values
Summary of the method: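 Mutant yeast (mec2-1) grown with compound; growth inhibition relative to vehicle control reported.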

[3] = NCI Yeast Anticancer Drug Screen. Data for the sgs1 mgt1 strain (AID 161);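 also: 0% = growth of cultures given vehicle only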; conditions: S. cerevisiae sgs1 mgt1 strain, at 50.0 µM, hits give high values
Summary of the method: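 Compounds are added to genetically altered yeast, and growth is compared with cultures given vehicle alone to give percent inhibition.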

[4] = NCI Yeast Anticancer Drug Screen. Data for the cln2 rad14 strain (AID 165);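 also: 0% = growth equal to vehicle treated cultures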; conditions: S. cerevisiae cln2 rad14 strain, at 50.0 µM, hits give high values
Summary of the method: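 Readout is yeast growth inhibition versus vehicle-treated controls, using a strain with cln2 and rad14 alterations exposed to compound.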

[5] = NCI Yeast Anticancer Drug Screen. Data for the bub3 strain (AID 167); conditions: S. cerevisiae bub3 mutant strain, at 50.0 µM, hits give high values
Summary of the method: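 Compounds were applied to a genetically altered yeast strain carrying a cell-cycle control defect. Growth inhibition was scored against vehicle-treated controls.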

[6] = NCI Yeast Anticancer Drug Screen. Data for the mlh1 rad18 strain (AID 175); conditions: S. cerevisiae mlh1 rad18 strain growth inhibition; at 50.0 µM; hits give high values
Summary of the method: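 Genetically defined yeast (DNA repair-deficient) exposed to compounds; growth inhibition determined relative to vehicle.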

Measured: growth inhibition

O=c1cc(Nc2ccccc2)c2ccccc2[nH]1
inactive: [1] -3.3% | [2] -20.1% | [3] 7.3% | [4] 12.6% | [5] -15.3% | [6] 23.3%

CSc1nc2nc(C)[nH]c2c(=O)[nH]1
inactive: [1] 9.8% | [2] 5.45% | [3] -4.45% | [4] 41% | [5] 9.8% | [6] 7.6%

CC(C)N(C(=O)c1ncccc1C(=O)c1ccccn1)C(C)C
inactive: [1] -11.4% | [2] -5.65% | [3] -4.75% | [4] -5.2% | [5] -5.85% | [6] -5.05%

N/N=C(/Cc1ccccc1)NNO
inactive: [1] 30.4% | [2] 13.8% | [3] 27.1% | [4] 22.4% | [5] 12.8% | [6] 22.2%

Cc1ccc(S(=O)(=O)/C(C#N)=C/NC(=S)Nc2ccc(S(N)(=O)=O)cc2)cc1
inactive: [1] 12.5% | [2] -21.2% | [3] -4.1% | [4] -6.85% | [5] -10.7% | [6] -10.9%

NC(=O)C(Cc1ccc(O)cc1)NC(=O)c1ccccc1 (stereo not drawn)
inactive: [1] -8.8% | [2] -16.6% | [3] -0.1% | [4] 1.85% | [5] 22.1% | [6] -14.2%

Cc1cccc2c(/C=C/c3ccc(N(C)C)cc3)ccnc12
inactive: [1] -11.6% | [2] -8% | [3] -3.95% | [4] -22.2% | [5] 2.85% | [6] -11.4%

COCC1C(COC)C2CCC1C2(Cc1ccccc1)Cc1ccccc1 (stereo not drawn)
inactive: [1] 1.4% | [2] 12.4% | [3] 18.1% | [4] -45.4% | [5] 0% | [6] -7.2%

CC(=O)NC1C(O)CC(OCCCSCCN)(C(=O)O)OC1C(O)C(O)CO (stereo not drawn)
inactive: [1] -6.25% | [2] -22.6% | [3] -23.1% | [4] 11.3% | [5] -16.8% | [6] -26.5%

Cc1cc2cccc(C)c2[nH]1
inactive: [1] -11.4% | [2] -4.75% | [3] 18.6% | [4] 0.5% | [5] 4.6% | [6] -9.2%

NC(=O)C(CC(C(N)=O)C(N)=O)C(N)=O
inactive: [1] 7.5% | [2] 18.4% | [3] -8.45% | [4] -24.9% | [5] 7.7% | [6] -6.55%

S=C1SCN(c2ccc3c(c2)OCO3)CN1c1ccc2c(c1)OCO2
inactive: [1] -24.4% | [2] -33.9% | [3] 20.9% | [4] -0.6% | [5] -1.05% | [6] -20.1%

CCCCCCCCCCC/C(C)=N/Nc1ccc([N+](=O)[O-])cc1[N+](=O)[O-]
inactive: [1] 5.65% | [2] -5.15% | [3] 2.15% | [4] 11.8% | [5] -0.2% | [6] -13%

CCCOC(=O)Nc1cccc2ccccc12
inactive: [1] 0.65% | [2] -9.3% | [3] 12.5% | [4] -62.4% | [5] -21.8% | [6] -17.2%

CCCCCCC(N)(CCCCCC)C(=O)Nn1c(C)ccc1C
inactive: [1] 45% | [2] 13.1% | [3] 9.8% | [4] -20.6% | [5] 4.25% | [6] 31.2%

CCCCC(C(N)=O)C(C)(C)C(=O)O (stereo not drawn)
inactive: [1] -6% | [2] -0.45% | [3] 4.9% | [4] -21.2% | [5] 9.85% | [6] -1.75%

Cn1ccnc1CCc1c(Cl)cccc1Cl
inactive: [1] -19.9% | [2] -21.4% | [3] -47.1% | [4] 9.4% | [5] -16.2% | [6] -22.9%

CC(=O)Nc1ccc(C(=O)C=O)cc1
inactive: [1] -1.45% | [2] -4.4% | [3] 4.2% | [4] 26.5% | [5] -13.9% | [6] -40.8%

O=C1/C(=C/c2ccc(O)cc2)CCC1CNc1ccc(Cl)cc1 (stereo not drawn)
inactive: [1] 14.8% | [2] 12.6% | [3] -2.6% | [4] 18.1% | [5] 5.55% | [6] 39.9%

c1ccc(C2SCSCS2)cc1
inactive: [1] 12.1% | [2] -5.45% | [3] -15.8% | [4] -8.4% | [5] 1.1% | [6] 6.95%

O=C1C=C(Nc2nc(C(=O)O)cc(=O)[nH]2)c2ccccc2C1=O
inactive: [1] 8.7% | [2] -15.2% | [3] -29.3% | [4] 15.9% | [5] -25.6% | [6] -24.6%

COc1ccccc1NC(=O)C(/C=N/C(N)=S)=C(\C)O
inactive: [1] -20.1% | [2] -6.5% | [3] -33.1% | [4] 7.6% | [5] -3.65% | [6] -14.4%

Cn1c(=O)c2[nH]c(CCCc3ccc([N+](=O)[O-])cc3)nc2n(C)c1=O
inactive: [1] -2.45% | [2] -5.5% | [3] -27.5% | [4] -26.9% | [5] -40.5% | [6] 4.75%
